Rows were chosen to be rich in hits. Some 1.3% of all compounds tested hit in one or more screens of this group.
PfHsp40 yeast: rescue of yeast from PfHsp40 toxicity, primary screen, S. cerevisiae, ATP luminescence. 340,000 compounds, 0.68% hits. growth rescue, % at 12.5 µM. S. cerevisiae expressing PfHsp40, growth rescue. AID 504582, 2011; in the data active means growth rescue above about 28%, passing the limit was not always enough; inconclusive means no clear call, values can overlap the other calls;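 further: yeast W303a lacking pdr1 and pdr3 grown in galactose medium; growth measured after three days at 30 °C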
MazF activator: activators of E. coli MazEF toxin-antitoxin RNase, primary screen, biochemical, fluorescence, uHTS | Endoribonuclease toxin MazF (Escherichia coli (strain K12)), P0AE70 | activation, % at 20 µM | FAM/BHQ RNA-DNA oligo cleavage fluorescence, 5 h | 350,000 compounds, 0.32% hits; in the data active means activation above about 50%
Target sequence (P0AE70 whole entry, looked up): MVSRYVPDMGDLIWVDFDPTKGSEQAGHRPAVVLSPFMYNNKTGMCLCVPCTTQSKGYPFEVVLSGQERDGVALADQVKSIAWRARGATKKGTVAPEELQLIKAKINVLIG
Mtb hypoxia rep: PubChem AID 1159583; M. tuberculosis hypoxia-regulated fluorescent reporter, fluorescence; fluorescence inhibition, % (concentration not given with the values); 300,000 compounds, 0.1% hits; in the data active means fluorescence inhibition mostly above about 23%, no sharp cut-off; inactive means mostly below about 17%
RN4220 kill: growth inhibition of S. aureus RN4220, primary screen, OD600; AID 1259311, 2017; 16 h; 330,000 compounds, 0.33% hits; inhibition, % (no concentration beside the values); in the data active means inhibition above about 85%;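 further: plate controls were untreated cells for no effect and reference antibiotic for full effect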
ugtP null kill: growth inhibition of ugtP-null S. aureus, primary screen, RN4220 ugtP deletion, OD600; 16 h; growth inhibition, % (test concentration not listed); 330,000 compounds, 0.54% hits; AID 1259309, 2017; in the data active means growth inhibition above about 68%;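 further: plate controls were untreated wells for no effect and antibiotic for full effect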
TcdB GH inh: TcdB glycohydrolase inhibitors, primary screen, biochemical, single point, plate reader | Toxin B (Clostridioides difficile), P18177 | TcdB glycohydrolase enzymatic assay | inhibition, % at 9.99 µM | 350,000 compounds, 0.24% hits; in the data active means inhibition above about 10%
* = called active by the depositor; ? = inconclusive; · = no result shown; + = active, no number.

SMILES	PfHsp40 yeast	MazF activator	Mtb hypoxia rep	RN4220 kill	ugtP null kill	TcdB GH inh
CSc1cnnc2ccccc12	-0.8	3.2	12.7	-0.8	-1.7	0.4
CCOC(=O)c1c(C)[nH]c(C(=O)NN=Cc2ccccc2Cl)c1C	·	·	5.7	1.7	-8.5	·
COc1ccccc1-c1ccc2c(c1)O[C@H](CN(C)C(C)=O)[C@H](C)CN([C@H](C)CO)S2(=O)=O	·	·	·	·	·	1.3
COc1ccc(-c2nnc(NC(=O)c3ccc(S(=O)(=O)N4CCCc5ccccc54)cc3)o2)cc1	-2.2	3.0	14.6	97.8*	99.9*	·
CC(C)NC(=O)N[C@H]1CC[C@H](CCNS(=O)(=O)c2ccc(F)cc2)O[C@@H]1CO	·	·	·	·	·	-0.4
COc1ccc2c(c1)OC[C@H]1[C@H]2N2C(=O)c3cc(C)ccc3NC(=O)[C@@]2(C)[C@H]1c1ccccc1	297.4*	-0.7	·	·	·	·
CC1=CC(=C2C(=O)c3ccccc3C2=O)C=C(C)O1	1.4	6.9	20.8	0.0	6.2	·
O=C(NC1CCCC1)[C@@H]1[C@@H](CO)[C@@H]2Cn3c(cccc3=O)[C@@H]2N1CCc1ccccc1	·	·	·	·	·	-3.3
O=C(NCCN1CCCCC1)[C@H]1[C@H](CO)[C@H]2Cn3c(cccc3=O)[C@H]2N1Cc1ccccn1	·	·	·	·	·	0.0
N#Cc1ccc(-c2ccccc2)nc1SCC(=O)c1cccc(Cl)c1	0.4	-36.4	5.1	-2.2	-5.1	·
O=C(Oc1cc2oc(=O)cc(-c3ccccc3)c2cc1Cl)C1CCCCC1	68.0*	2.2	·	-5.0	-5.7	·
CC1=Nc2ccccc2/C1=C/c1sc(=N)n(-c2nccs2)c1O	7.8	-7.4	6.1	97.0*	98.2*	1.3
COc1ccccc1C(=O)NCc1ccco1	-1.0	5.8	19.6	3.5	1.9	-1.5
CC(=NN1CCN(Cc2ccc(Cl)cc2)CC1)c1ccc(F)cc1	·	·	-1.0	2.4	6.1	·
Cc1ccc(C(=O)N2CCN(c3ccccc3Cl)CC2)cc1[N+](=O)[O-]	110.7*	5.8	10.1	2.7	8.9	0.7
Cn1c(=O)c2[nH]c(-c3ccccc3)c(O)c2n(C)c1=O	-0.5	+	2.5	-2.2	-0.9	-1.1
CO[C@H]1CN(C)C(=O)c2ccc(NC(C)=O)cc2OC[C@@H](C)N(C(=O)c2ccccn2)C[C@H]1C	·	·	·	·	·	0.1
COc1cccc(C(=O)NC(=S)Nc2ccc(N3CCCC3)cc2)c1	0.5	1.2	·	2.7	86.8*	·
CCCCN1C(=O)/C(=C/C=C2/CC(C)(C)CN2C)SC1=S	0.9	118.0*	24.2	0.6	9.3	·
COCCN1C(=O)/C(=C/c2ccc(N3CCCC3)cc2)SC1=S	-0.1	317.8*	-3.3	0.5	-1.5	0.3
COc1cc(OC)cc(C(=O)NNC(=O)CN2C(=O)NC(C)(c3ccc(C)cc3)C2=O)c1 (configuration not stated)	0.1	4.3	0.8	2.5	-1.5	14.1*
COc1cc(CCC(=O)OCC(N)=O)cc(OC)c1OC	-1.9	5.0	9.3	13.9	-68.5	-0.5
C[C@]12C(=O)N(c3ccccc3)C(=O)N1[C@H]1c3ccccc3OC[C@@H]1[C@H]2c1ccccc1	98.0*	-1.4	·	·	·	1.2
C[C@H]1CN([C@@H](C)CO)C(=O)c2cc(NC(=O)Cn3cnnn3)ccc2O[C@H]1CN(C)C	·	·	·	·	·	0.2
Cc1ccc(CNC(=O)c2ccc3c(=O)c(O)c(-c4ccc(C)cc4)[nH]c3c2)cc1	164.4*	17.4	11.6	3.5	-19.5	0.7
CCCCNC(=O)c1c(N)n(N=Cc2ccccn2)c2nc3ccccc3nc12	·	·	-9.5	4.8	-8.8	·
Cc1ccc(Cn2ccc(NC(=O)c3cc(-c4ccc5c(c4)OCO5)on3)n2)cc1	0.5	1.1	5.3	2.8	-0.2	0.1
CCn1c(-c2ccccc2)c(C(=O)CCl)c2ccccc21	1.0	-0.8	15.0	97.3*	99.4*	0.6
